About 3,000 (0.83%) of roughly 360,000 compounds were called active. Rule as the data show it: active = inhibition above about 50%; inactive = the rest. The full list was thinned out, with actives kept by preference.

For the test, the target named is DNA (cytosine-5)-methyltransferase 1 (Homo sapiens) (UniProt P26358). The test can be described thus: human DNMT1 methyltransferase inhibitors, primary screen, biochemical, molecular beacon, fluorescence, HinP1I cleavage, uHTS (AID 588458). As to conditions: at 10 µM, active compounds read high.
Sequence of DNA (cytosine-5)-methyltransferase 1 (Homo sapiens) (P26358 504-1616 limits assumed): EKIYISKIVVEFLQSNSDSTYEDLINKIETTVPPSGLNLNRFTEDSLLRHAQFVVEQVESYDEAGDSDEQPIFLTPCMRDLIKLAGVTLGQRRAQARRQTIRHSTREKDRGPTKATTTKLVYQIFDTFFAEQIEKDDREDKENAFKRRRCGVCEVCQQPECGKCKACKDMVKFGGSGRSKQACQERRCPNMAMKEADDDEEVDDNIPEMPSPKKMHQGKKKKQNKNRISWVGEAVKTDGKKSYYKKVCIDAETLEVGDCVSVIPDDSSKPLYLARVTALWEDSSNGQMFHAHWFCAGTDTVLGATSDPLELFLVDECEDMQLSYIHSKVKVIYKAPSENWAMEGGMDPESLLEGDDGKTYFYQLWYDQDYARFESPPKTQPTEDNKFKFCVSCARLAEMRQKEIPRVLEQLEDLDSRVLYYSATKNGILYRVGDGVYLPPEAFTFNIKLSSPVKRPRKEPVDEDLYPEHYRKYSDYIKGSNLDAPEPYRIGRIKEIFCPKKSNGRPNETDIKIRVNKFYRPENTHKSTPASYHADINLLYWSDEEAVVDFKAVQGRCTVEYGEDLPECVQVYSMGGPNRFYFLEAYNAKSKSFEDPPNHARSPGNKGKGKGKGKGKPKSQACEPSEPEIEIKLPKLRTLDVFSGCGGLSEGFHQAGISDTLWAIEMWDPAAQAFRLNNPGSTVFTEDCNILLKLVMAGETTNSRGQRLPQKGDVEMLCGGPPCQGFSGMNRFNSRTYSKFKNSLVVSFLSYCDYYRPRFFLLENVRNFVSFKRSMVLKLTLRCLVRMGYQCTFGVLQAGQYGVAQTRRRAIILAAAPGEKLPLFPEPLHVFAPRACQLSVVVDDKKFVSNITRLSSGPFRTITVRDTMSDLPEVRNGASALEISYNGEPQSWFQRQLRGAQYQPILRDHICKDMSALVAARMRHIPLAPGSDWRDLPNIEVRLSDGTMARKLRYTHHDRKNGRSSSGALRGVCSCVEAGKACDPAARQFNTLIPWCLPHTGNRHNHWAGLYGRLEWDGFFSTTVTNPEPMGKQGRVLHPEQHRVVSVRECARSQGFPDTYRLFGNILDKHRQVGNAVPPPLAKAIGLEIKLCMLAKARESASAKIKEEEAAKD
For `O=C(NCCN1CCOCC1)c1cc(Sc2cccc(Cl)c2)nc2ccccc12`, the inhibition (reported as % activation of signal) was -4.33% (inactive).

With `C=CCn1c(=S)[nH]c2scc(-c3ccco3)c2c1=O`, the inhibition (reported as % activation of signal) is 94.1% (active). As for `Nc1ccc2nc3c(=O)[nH]c(=S)[nH]c3nc2c1`, the inhibition (reported as % activation of signal) was 129% (active).

As for `O=C(COC(=O)/C=C/c1cccc(Cl)c1)NCCc1ccccc1`, the inhibition (reported as % activation of signal) is -1.37% (inactive). To `CCN(CCn1cccn1)Cc1nc(-c2ccc(C(=O)OC)cc2)no1` belongs -5.27% (inactive). For the molecule `CS(=O)(=O)c1ccc2c(c1)SC1=NC(=O)/C(=C/c3ccco3)C(=N)N12`, the inhibition (reported as % activation of signal) was 74.4% (active).

Turning to `O=C(CO/N=C/c1ccccc1O)NNC(=O)c1ccccc1Cl`, the inhibition (reported as % activation of signal) was -2.54% (inactive). The same measure for `CC(C)(C)NC(=O)CSC(=Nc1ccccc1F)NC#N`: 52.8% (active).

Consider `CC1CCCN(Cc2nc3c(c(=O)n(C)c(=O)n3C)n2CC(=O)c2ccccc2)C1` (stereo not drawn), for which the inhibition (reported as % activation of signal) was -2.35% (inactive). The same measure for `O=C1CCCC(O)=C1C=NCCc1ccccc1`: 60.8% (active); for `Oc1c(C(c2cccs2)N2CCN(c3ccc(F)cc3)CC2)sc2ncnn12` (stereo not drawn): 5.11% (inactive).

For `CC(=O)N1CCN(C(=O)c2cc(-c3ccc(C)o3)nc3ccccc23)CC1`, the inhibition (reported as % activation of signal) is 1.05% (inactive). Turning to `O=C(OCC(=O)N1CCCC1=O)c1cc(S(=O)(=O)N2CCOCC2)ccc1Cl`, the inhibition (reported as % activation of signal) is 0.37% (inactive).

Regarding `COc1ccc(S(=O)(=O)N2CCC(C(=O)NCCC(=O)Nc3ccccc3OC)CC2)cc1`, the inhibition (reported as % activation of signal) was 3.13% (inactive). Take `CC(=O)OC[C@@H]1CN(Cc2ccccc2)C[C@H](n2cnc3c(NCc4ccco4)ncnc32)O1`: the inhibition (reported as % activation of signal) was -4.87% (inactive). To `CC(C)N=C1CCCC1C(=S)SSC(=S)C1CCCC1=NC(C)C` (stereo not drawn) belongs -10.8% (inactive); to `CC(=O)Nc1cccc(C(=O)OCC(=O)Nc2nnc(-c3ccccc3)o2)c1`, 1.02% (inactive); to `Cc1noc(C)c1COc1ccccc1C(=O)N(C)CC(=O)Nc1cccc(F)c1`, 1.78% (inactive). On to `N#Cc1c(C(F)(F)F)cc(-c2cccs2)nc1N1CCCCC1`, for which the inhibition (reported as % activation of signal) is -1.64% (inactive). Turning to `CCc1nc2c(OCCOc3ccc(F)cc3)cccn2c1N(C)C(=O)c1ccccc1F`, the inhibition (reported as % activation of signal) was -4.23% (inactive). `c1ccc(CSc2nnc(-c3ccco3)c(-c3ccco3)n2)cc1`: the inhibition (reported as % activation of signal) is 113% (active). To `CCCNC(=O)C(=O)Nc1cc2c3c(c1)CCC(=O)N3CCC2` belongs -0.17% (inactive); to `COc1ccc(C)cc1N(C(=O)Cn1nnc(-c2ccc(C)o2)n1)C(C(=O)NC1CCCC1)c1ccncc1` (stereo not drawn), 0.4% (inactive); to `CCNC(=O)C1CCCN(C(=O)c2cc(F)ccc2C)CC1` (stereo not drawn), 58% (active). `NC(CSC1(c2ccccc2)c2ccccc2-c2ccccc21)C(=O)O` (stereo not drawn): the inhibition (reported as % activation of signal) is 38.3% (inactive). With `CN(C)S(=O)(=O)N1CCN(c2ccc([N+](=O)[O-])cc2)CC1`, the inhibition (reported as % activation of signal) was -0.57% (inactive). Take `O=C(CCC(=O)N/N=C/c1ccc(Br)o1)N/N=C/c1ccc(Br)o1`: the inhibition (reported as % activation of signal) is 17% (inactive).

Turning to `COC(=O)C1=C(C)NC(=S)NC1c1ccc(OCC(=O)N2CC(C)OC(C)C2)c(OC)c1` (stereo not drawn), the inhibition (reported as % activation of signal) was -3.49% (inactive). `Cc1ccc(-c2cc(C(=O)NCc3cn(C)nc3C)c3cc(Br)ccc3n2)cc1`: the inhibition (reported as % activation of signal) was 54.2% (active). For `Cc1cn([C@H]2C[C@H](O)[C@@H](/C=C/C(=O)NCCCc3ccccc3)O2)c(=O)[nH]c1=O`, the inhibition (reported as % activation of signal) was 1% (inactive). To `O=c1cc(CN2CCCCCCC2)c2c(ccc3ccccc32)o1` belongs -0.34% (inactive); to `Cc1cc2nc(-c3ccco3)c(Cc3cccc(F)c3)n2c(C)c1Br`, 56.4% (active); to `Cc1ccc2cc(C)c(N3CCN(c4ccc(F)cc4)CC3)nc2c1`, 2.96% (inactive). Turning to `O=C(CN1CCOCC1)N/N=C/c1ccc(-c2ccc(Br)cc2)o1`, the inhibition (reported as % activation of signal) was -2.15% (inactive). With `CC1CCN(C(=O)COC(=O)CCC(=O)c2cccs2)CC1`, the inhibition (reported as % activation of signal) is 0.68% (inactive).

In the case of `O=c1[nH][nH]c(C(F)(F)F)c1C=NCc1ccccc1Cl`, the inhibition (reported as % activation of signal) is -3.13% (inactive). On to `Cc1ccccc1CC1(CO)CCCN(Cc2ccc3c(c2)OCCO3)C1` (stereo not drawn), for which the inhibition (reported as % activation of signal) is -0.5% (inactive). `CC(C)(C(=O)N1CCC1(C)C(=O)NS(=O)(=O)c1ccc(Br)cc1)c1ccccc1` (stereo not drawn): the inhibition (reported as % activation of signal) was 1.25% (inactive). To `CC1(Oc2cccc(F)c2)CCN(Cc2ccccc2OC(F)F)C1` (stereo not drawn) belongs 8.51% (inactive). For `CC(=O)c1ccc(NC(=O)CCNS(=O)(=O)c2cc(Br)cnc2N)cc1`, the inhibition (reported as % activation of signal) is 2.08% (inactive).

With `CCC(=O)Nc1ccc(-c2ccc(N3CCCCC3)nn2)cc1`, the inhibition (reported as % activation of signal) was -8.26% (inactive). In the case of `O=C(/C=C/c1cnc2ccccc2n1)NC1CCCCCC1`, the inhibition (reported as % activation of signal) was -5.96% (inactive). Take `CCCCC(=O)Nc1c2c(nn1-c1ccc([N+](=O)[O-])cc1)CS(=O)(=O)C2`: the inhibition (reported as % activation of signal) is 0.28% (inactive). On to `CCOc1ccc(-n2cnnn2)cc1S(=O)(=O)N1CCC(C)CC1C` (stereo not drawn), for which the inhibition (reported as % activation of signal) is 4.44% (inactive). On to `COc1ccc(OCC(=O)NNC(=O)c2ccc(-c3ccccc3)cc2)cc1`, for which the inhibition (reported as % activation of signal) is 59.6% (active). On to `COc1cc(CC(=O)N2CCC(n3nccc3NC(=O)C3CC3)CC2)cc(OC)c1OC`, for which the inhibition (reported as % activation of signal) is 0.88% (inactive). As for `COCCNC(=O)C1(C)CCCN(Cc2cccc(F)c2)C1` (stereo not drawn), the inhibition (reported as % activation of signal) is -1.11% (inactive).

With `O=C(CN1CCN(S(=O)(=O)c2cccc(Cl)c2)CC1)N1CCCCC1`, the inhibition (reported as % activation of signal) is -1.19% (inactive). For `CCC[C@@H]1C[C@@]1(CCC)[C@@H](NC(=O)c1ccccc1)c1ccc(C(=O)OC)cc1`, the inhibition (reported as % activation of signal) is -1.36% (inactive). The same measure for `Cc1ccc(-n2c(=O)cc(N3CCN(Cc4ccccc4)CC3)[nH]c2=O)cc1`: -5.41% (inactive); for `O=C(CN1CCCSc2ccccc21)N1CCN(S(=O)(=O)c2cccc(F)c2)CC1`: 89.2% (active).

Take `CN(Cc1ccccc1)C(=O)COC(=O)c1ccccc1Nc1ccccc1`: the inhibition (reported as % activation of signal) is -16.6% (inactive). The same measure for `COc1cccc(-c2cc3nc(NCc4ccccc4OC)n(C)c(=O)c3s2)c1`: -11.8% (inactive); for `COc1cc(/C=N/N=C(\N)c2nonc2N)cc(OC)c1OC`: -0.45% (inactive). For the molecule `N/C(=N\S(=O)(=O)c1cc(C(F)(F)F)cc(C(F)(F)F)c1)c1cccs1`, the inhibition (reported as % activation of signal) is 3.6% (inactive).

As to `O=c1[nH]c(/C=C/c2cccc(Br)c2)nc2ccccc12`, the inhibition (reported as % activation of signal) was 53% (active). As to `Cc1ccc(C(=O)NNc2ncnc3ccccc23)cc1`, the inhibition (reported as % activation of signal) is 2.1% (inactive). As for `CSc1nc(-c2ccco2)nn1C(=O)c1ccccc1Cl`, the inhibition (reported as % activation of signal) was 4.2% (inactive).

Source of the values: PubChem BioAssay AID588458 (Sanford-Burnham Center for Chemical Genomics, 2011).
